An excerpt weighted towards active compounds, which were near 5.2% of everything screened.
SKN-1 block: inhibitors of C. elegans SKN-1. C. elegans VP596 Pgst-4::GFP/RFP ratio, acrylamide-induced, 24 h. inhibition, % at 21.8 µM. 360,000 tested, 0.49% active;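 active means interference check ratio from 0.5 to 1.5 plus GFP to RFP signal ratio inhibition reaching or exceeding a fixed threshold, cut at about 30% in these data, passing the limit was not always enough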
Vif inh: HIV Vif inhibition; HEK293T cells, Vif self-association by quenched fluorescence, imaging, 24 h; inhibition, % at 7.49 µM; 340,000 tested, 0.35% active; AID 602346; in the data active means inhibition above about 50%, passing the limit was not always enough
NadD block: NadD (S. aureus) enzyme inhibition; purified NadD enzyme, colorimetric absorbance read-out; inhibition, % at 20 µM; 360,000 tested, 0.78% active; in the data active means inhibition above about 26%
SMARCA2 activ: SMARCA2 function activation, primary screen; MG213 cells, MMTV-luciferase reporter, dexamethasone, overnight; activation, % at 9.1 µM; 370,000 tested, 1% active; AID 652017; in the data active means activation above about 7.8%
esBAF inh: SWI/SNF esBAF complex inhibition. mouse ES cells, Bmi1-luciferase knock-in reporter, 24 h; 100% = twice the neutral-well signal. reporter increase, % at 12.5 µM. 350,000 tested, 2% active. AID 602393; in the data active means activation above about 40%;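 further: a rise in the Bmi1 reporter signal indicates esBAF inhibition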
GRIN3A LBD mod: NR3A (human) ligand-binding domain modulation; Tm shift relative to glycine control, % at 25 µM; AID 1259313; 340,000 tested, 2.5% active; NR3A LBD differential scanning fluorimetry, Tm shift; 0% = protein alone, 100% = glycine-bound protein;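 active means melting temperature shift of at least 10% of the positive control shift, at one fixed dose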
Of the large screens only hits and unclear results are named; the others gave an inactive call.

CC1CCC(C(C)C)C(=O)/C1=C/c1ccc(N)cc1 (stereo unspecified)	esBAF inh 59
O=C(CSc1nnc(-c2ccc(O)cc2)o1)Nc1ccc2c(c1)OCCO2	none
Cc1ccc(S(=O)(=O)Nc2cccc3c2O[C@H](CN(C)S(=O)(=O)c2ccc(C)cc2)[C@H](C)CN([C@H](C)CO)C3=O)cc1	none (no result: SKN-1 block, Vif inh, NadD block, SMARCA2 activ, GRIN3A LBD mod)
O=C(NNC(=O)c1ccc(-c2ccc([N+](=O)[O-])cc2)o1)c1ccncc1	none
COC(=O)[C@@H](C)NC(=O)c1ccc2oc(CCc3ccccc3)nc2c1	esBAF inh 66
C(=N\N=C\c1cccs1)/c1cccs1	SKN-1 block 73.7 (no result: esBAF inh)
COc1ccc(-n2nc(C(=O)NCC(=O)N3CCN(c4ccccc4)CC3)c3ccccc3c2=O)cc1OC	esBAF inh 45.1
C[C@@H]1CCCCO[C@@H](CN(C)C(=O)Nc2ccc3c(c2)OCO3)[C@@H](C)CN([C@@H](C)CO)C(=O)c2cc(NC(=O)C3CCCCC3)ccc2O1	none (no result: SKN-1 block, Vif inh, NadD block, SMARCA2 activ, GRIN3A LBD mod)
CO[C@@H]1CN(C)C(=O)c2ccc(NS(=O)(=O)c3ccccc3)cc2OC[C@@H](C)N(C(=O)NC(C)C)C[C@H]1C	none (no result: SKN-1 block, Vif inh, NadD block, SMARCA2 activ, GRIN3A LBD mod)
C=CCSc1nc2c(sc3nc(C)cc(C)c32)c(=O)[nH]1	Vif inh inconclusive
Cc1cc(C)n2nc(C(=O)Nc3ccc(S(=O)(=O)N4CCCC4)cc3)nc2n1	none
O=C(/C(=N\Nc1ccc(Br)cc1)Sc1nnnn1-c1ccccc1)c1ccccc1	GRIN3A LBD mod 20.1 (no result: esBAF inh)
C[C@@H]1CN([C@H](C)CO)C(=O)c2cc(C#CCc3ccccc3)cnc2O[C@@H]1CN(C)C(=O)C1CCOCC1	none (no result: SKN-1 block, Vif inh, NadD block, SMARCA2 activ, GRIN3A LBD mod)
COC(=O)CSc1ccc2nnc(-c3ccc(OC)c(OC)c3)n2n1	none
CSc1ccccc1OCc1cc(C(=O)NCc2cccc(C)n2)no1	esBAF inh 77.9
COc1cccc(C2=CC(=O)C[C@H](c3ccc4c(c3)OCO4)C2)c1OC	esBAF inh 43.0 (no result: SMARCA2 activ)
O=C(COC(=O)/C=C/c1cccc(Cl)c1)NCCC1=CCCCC1	GRIN3A LBD mod 17 (no result: Vif inh, esBAF inh)
Cc1ccc2nc(NC(=O)Cc3cccs3)sc2c1	none
C[C@@H]1CN([C@H](C)CO)C(=O)c2cc(NC(=O)Nc3ccc(C(F)(F)F)cc3)ccc2O[C@H]1CN(C)S(C)(=O)=O	none (no result: SKN-1 block, Vif inh, NadD block, SMARCA2 activ, GRIN3A LBD mod)
CCCNC(=S)Nc1cc2oc3ccccc3c2cc1OC	GRIN3A LBD mod 18 (no result: esBAF inh)
C[C@H](NC(=O)C[C@H]1C[C@H]2c3cc(NC(=O)c4cccnc4)ccc3O[C@H]2[C@H](CO)O1)c1ccccc1	none (no result: SKN-1 block, Vif inh, NadD block, SMARCA2 activ, GRIN3A LBD mod)
COc1ccc2oc(-c3ccccc3)cc(=O)c2c1	none (no result: GRIN3A LBD mod)
COc1ccc(CN(C)C[C@H]2Oc3ccc(NC(=O)NC4CCCCC4)cc3C(=O)N([C@H](C)CO)C[C@H]2C)cc1	none (no result: SKN-1 block, Vif inh, NadD block, SMARCA2 activ, GRIN3A LBD mod)
COc1ccc(Cl)cc1C(=O)Nc1cccnc1	Vif inh 53
O=C(NCC1CCCO1)c1cc2ccccc2cc1O (stereo unspecified)	esBAF inh 57
CO[C@@H]1CN(C)C(=O)c2cc(NS(C)(=O)=O)ccc2OC[C@H](C)N(CC2CCCCC2)C[C@H]1C	none (no result: SKN-1 block, Vif inh, NadD block, SMARCA2 activ, GRIN3A LBD mod)
C[C@@H]1CCCCO[C@@H](CN(C)S(C)(=O)=O)[C@H](C)CN([C@H](C)CO)C(=O)c2cc(NC(=O)Cc3ccccc3)ccc2O1	none (no result: SKN-1 block, Vif inh, NadD block, SMARCA2 activ, GRIN3A LBD mod)
COc1cccc(C2Nc3cc(Cl)c(S(N)(=O)=O)cc3S(=O)(=O)N2)c1 (stereo unspecified)	GRIN3A LBD mod 10.9
Cc1nonc1C(=O)N/N=C/c1ccccc1	none
COc1ccc(/C=C2\N=C(SC)SC2=O)cc1OC	none
O=C1CC(/C=C/c2ccncc2)=Nc2ccccc2N1	esBAF inh 88.2
CCOc1ccc(C2C(C(=O)c3ccco3)=C(O)C(=O)N2CCCn2ccnc2)cc1OCC (stereo unspecified)	none
Cc1noc(C)c1S(=O)(=O)Nc1ccc2c(c1)C(=O)N([C@H](C)CO)C[C@H](C)[C@@H](CN(C)C(=O)Nc1ccc(C(F)(F)F)cc1)OCCCC[C@H](C)O2	none (no result: SKN-1 block, Vif inh, NadD block, SMARCA2 activ, GRIN3A LBD mod)
CC(C)CC(=O)C1CCCN(C(=O)c2ccc3oc(Cc4ccccc4)nc3c2)C1 (stereo unspecified)	none
O=C(NNC(=O)c1cc2cc(OC(F)(F)F)ccc2[nH]1)c1cccc(C(F)(F)F)c1	GRIN3A LBD mod 23
Cn1cnc(S(=O)(=O)N2CCCCC2c2cc(C(=O)Nc3ccc(F)c(Cl)c3)no2)c1 (stereo unspecified)	esBAF inh 45 (no result: GRIN3A LBD mod)

Compound activity as filed in PubChem BioAssay.
